According to PubChem BioAssay (NCI):
Compounds without any hit were thinned out: in the full panel of roughly 79,000, 15% have a hit. The source made the active and inactive calls. Rule as the data show it: active = growth inhibition above about 70%; inactive = the rest.

Key:
[1] = NCI Yeast Anticancer Drug Screen. Data for the rad50 strain (AID 155);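 also: 0% = growth of vehicle-only cultures of the same strain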; details: S. cerevisiae rad50 strain growth inhibition, hits give high values
Method in brief: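 A DNA repair-deficient yeast mutant serves as the test organism; compound-induced growth inhibition is calculated against vehicle-treated cells.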

[2] = NCI Yeast Anticancer Drug Screen. Data for the mec2-1 strain (AID 157); details: S. cerevisiae mec2-1 strain, hits give high values
Method in brief: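 Compounds were applied to mec2-1 yeast cells. Their growth was then compared with that of vehicle-treated cultures to give growth inhibition.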

[3] = NCI Yeast Anticancer Drug Screen. Data for the sgs1 mgt1 strain (AID 161);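 also: 0% = growth of cultures given vehicle only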; details: S. cerevisiae sgs1 mgt1 strain, hits give high values
Method in brief: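 Growth of a repair-deficient yeast mutant was monitored after compound treatment and expressed as inhibition relative to vehicle-treated cultures.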

[4] = NCI Yeast Anticancer Drug Screen. Data for the cln2 rad14 strain (AID 165);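 also: 0% = growth equal to vehicle treated cultures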; details: S. cerevisiae cln2 rad14 strain, hits give high values
Method in brief: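 Strain: cln2 rad14 yeast, altered in cell cycle control and DNA damage repair. Read-out: growth inhibition vs vehicle.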

[5] = NCI Yeast Anticancer Drug Screen. Data for the bub3 strain (AID 167); details: S. cerevisiae bub3 mutant strain, hits give high values
Method in brief: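 Inhibition values come from growth of compound-treated mutant yeast normalised to vehicle-treated controls.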

[6] = NCI Yeast Anticancer Drug Screen. Data for the mlh1 rad18 strain (AID 175); details: S. cerevisiae mlh1 rad18 strain growth inhibition, hits give high values
Method in brief: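 A repair-deficient yeast strain is exposed to test compound, and growth is scored relative to vehicle-treated controls.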

[7] = at 5.0 µM (retest, dose inferred, filed as 0.5)
[8] = at 50.0 µM (retest, dose inferred, filed as 5.0)

Measured: growth inhibition

CCCCCCCCCCCCCCCCNc1ccn(C2CC(OP(=O)(O)OCC3OC(n4cc(CC)c(=O)[nH]c4=O)CC3O)C(CO)O2)c(=O)n1 (configuration not stated)
inactive: [1]; at 50.0 µM 41.8% | [2]; [7] 26% | [2]; at 50.0 µM 12.8% | [3]; at 50.0 µM 58% | [4]; [7] 7% | [4]; [8] 64% | [4]; at 50.0 µM 39.5% | [5]; [7] -19% | [5]; at 50.0 µM 11.8% | [6]; [7] 59% | [6]; at 50.0 µM 16.3%
active: [1]; [7] 73% | [1]; [8] 97% | [2]; [8] 97% | [3]; [7] 94% | [3]; [8] 97% | [5]; [8] 92% | [6]; [8] 87%

CC(=O)Nc1cccc2ccc(C)cc12
inactive: [1]; [7] 0% | [1]; [8] 1% | [1]; at 50.0 µM -5.5% | [2]; [7] 2% | [2]; [8] 4% | [2]; at 50.0 µM 4.85% | [3]; [7] 1% | [3]; [8] 1% | [3]; at 50.0 µM -22.9% | [4]; [7] 1% | [4]; [8] 5% | [5]; [7] 1% | [5]; [8] -1% | [5]; at 50.0 µM 23.1% | [6]; [7] 0% | [6]; [8] 2% | [6]; at 50.0 µM 41.8%
active: [4]; at 50.0 µM 71.3%

O=C(O)Cc1ccccc1CCc1ccccc1Cl
active: [1]; [8] 74% | [1]; at 50.0 µM 85.2% | [2]; [8] 72% | [2]; at 50.0 µM 82.5% | [3]; [8] 71% | [3]; at 50.0 µM 83.5% | [4]; [8] 74% | [4]; at 50.0 µM 87.1% | [5]; [8] 83% | [5]; at 50.0 µM 77.1% | [6]; [8] 83% | [6]; at 50.0 µM 81.3%
inactive: [1]; [7] -26% | [2]; [7] -11% | [3]; [7] -19% | [4]; [7] -2% | [5]; [7] 2% | [6]; [7] -19%

CCCCCCC(O)C(CO)CCCCC (configuration not stated)
inactive: [1]; [7] 0% | [2]; [7] -2% | [3]; [7] 1% | [3]; [8] 62% | [3]; at 50.0 µM 45.5% | [4]; [7] 5% | [5]; [7] 0% | [6]; [7] -2%
active: [1]; [8] 97% | [1]; at 50.0 µM 98% | [2]; [8] 96% | [2]; at 50.0 µM 98% | [4]; [8] 97% | [4]; at 50.0 µM 98.8% | [5]; [8] 97% | [5]; at 50.0 µM 98.2% | [6]; [8] 92% | [6]; at 50.0 µM 98.5%

CCCCCC(=O)/C=C/c1ccc(C)cc1
active: [1]; at 50.0 µM 82.6% | [3]; at 50.0 µM 83% | [4]; at 50.0 µM 75% | [6]; at 50.0 µM 81.7%
inactive: [1]; [7] -155% | [1]; [8] -162% | [2]; [7] -47% | [2]; [8] -59% | [2]; at 50.0 µM 56.9% | [3]; [7] -60% | [3]; [8] -65% | [4]; [7] -59% | [4]; [8] -80% | [5]; [7] -59% | [5]; [8] -57% | [5]; at 50.0 µM 61.8% | [6]; [7] -123% | [6]; [8] -131%

O=C(Nc1ccccc1)c1ccc(Cl)cc1Cl
inactive: [1]; [7] -15% | [1]; [8] -21% | [1]; at 50.0 µM 1.35% | [2]; [7] -9% | [2]; [8] -4% | [2]; at 50.0 µM 1.85% | [3]; [7] -2% | [3]; [8] 7% | [3]; at 50.0 µM -3.15% | [4]; [7] 31% | [4]; [8] -50% | [4]; at 50.0 µM -7.95% | [5]; [7] 4% | [5]; [8] -34% | [5]; at 50.0 µM 8.75% | [6]; [7] -6% | [6]; [8] -8% | [6]; at 50.0 µM 8.05%

CCOC(=O)C[n+]1c(C)cc(-c2ccccc2)cc1C
inactive: [1]; [7] -2% | [1]; [8] 1% | [1]; at 50.0 µM 13.6% | [2]; [7] 7% | [2]; [8] -15% | [2]; at 50.0 µM 6.3% | [3]; [7] -1% | [3]; [8] -3% | [3]; at 50.0 µM 12.2% | [4]; [7] -1% | [4]; [8] 2% | [4]; at 50.0 µM 28.1% | [5]; [7] 24% | [5]; [8] -4% | [5]; at 50.0 µM 14.2% | [6]; [7] 9% | [6]; [8] 21% | [6]; at 50.0 µM 7.55%

COC(=O)c1nc(=S)[nH]c(C(=O)OC)c1C(=O)c1ccc2ccccc2c1
inactive: [1]; [7] 26% | [2]; [7] 9% | [3]; [7] 0% | [4]; [7] 8% | [4]; at 50.0 µM 25.8% | [5]; [7] 13% | [6]; [7] 16%
active: [1]; [8] 96% | [1]; at 50.0 µM 94.5% | [2]; [8] 97% | [2]; at 50.0 µM 71.5% | [3]; [8] 97% | [3]; at 50.0 µM 93.3% | [4]; [8] 96% | [5]; [8] 98% | [5]; at 50.0 µM 71.1% | [6]; [8] 98% | [6]; at 50.0 µM 94.5%

C#CC(NCCC(C)CC(C)(C)C)C(C)C (configuration not stated)
inactive: [1]; [7] -4% | [1]; [8] -62% | [2]; [7] 2% | [2]; [8] -31% | [2]; at 50.0 µM 36.2% | [3]; [7] -3% | [3]; [8] -22% | [4]; [7] -2% | [4]; [8] -14% | [4]; at 50.0 µM 21.4% | [5]; [7] -14% | [5]; [8] -68% | [5]; at 50.0 µM 29.6% | [6]; [7] -3% | [6]; [8] -43% | [6]; at 50.0 µM 65.2%
active: [1]; at 50.0 µM 83.3% | [3]; at 50.0 µM 87.7%
